In assay [1] the target is human Caspase 4 (CASP4), CASP4 (gene 837) (UniProt P49662). In words: NVS_ENZ_hCASP4: NovaScreen (NVS) Enzymatic Assay for human Caspase 4 (CASP4) (AID 2283143). Put shortly:
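The cell-free assay used E. coli-expressed enzyme with a fluorogenic substrate, read 2 h after dosing. Signal loss was scored versus DMSO. Screening was in duplicate at 25 uM, then singleton concentration-response up to 50 uM.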

Assay [2] concerns the target human Casein Kinase 1-delta (CK1D), CSNK1D (gene 1453) (UniProt P48730). In words: NVS_ENZ_hCK1D: NovaScreen (NVS) Enzymatic Assay for human Casein Kinase 1-delta (CK1D) (AID 2283148). In a few lines: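 Recombinant human CK1-delta, cell-free; fluorescent substrate with electrophoretic mobility-shift separation of product, read 1 h after dosing. Single 25 uM duplicate screen, then concentration-response up to 50 uM; loss of signal vs DMSO.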

The target in assay [3] is human Colony Stimulating Factor 1 Receptor (CSF1R), CSF1R (gene 1436) (UniProt P07333). In words: NVS_ENZ_hCSF1R: NovaScreen (NVS) Enzymatic Assay for human Colony Stimulating Factor 1 Receptor (CSF1R) (AID 2283150). Put shortly:
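Cell-free recombinant human CSF1R kinase with fluorescent substrate, product separated by electrophoretic mobility shift; read 1 h after dosing. Primary screen at 25 uM in duplicate, actives then in concentration-response up to 50 uM, relative to DMSO.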

The target of assay [4] is human Ephrin type-A Receptor 2 (EphA2), EPHA2 (gene 1969) (UniProt P29317). In words: NVS_ENZ_hEphA2: NovaScreen (NVS) Enzymatic Assay for human Ephrin type-A Receptor 2 (EphA2) (AID 2283155). As to the method:
NVS_ENZ_hEphA2 is a biochemical, single-readout assay that uses extracted gene-proteins in a cell-free assay. Measurements were taken 1 hour after chemical dosing in a 384-well plate.NVS_ENZ_hEphA2 is one of one assay component(s) measured or calculated from the NVS_ENZ_hEphA2 assay. It is designed to make measurements of enzyme activity, a form of enzyme reporter, as detected with fluorescence intensity signals by Fluorescence and electrophoretic mobility shift technology.Data from the assay component NVS_ENZ_hEphA2 was analyzed into 1 assay endpoint. This assay endpoint, NVS_ENZ_hEphA2, was analyzed in the positive analysis fitting direction relative to DMSO as the negative control and baseline of activity. Using a type of enzyme reporter, loss-of-signal activity can be used to understand changes in the enzymatic activity as they relate to the gene EPHA2. Furthermore, this assay endpoint can be referred to as a primary readout, because this assay has produced multiple assay endpoints where this one serves a enzymatic activity function. To generalize the intended target to other relatable targets, this assay endpoint is annotated to the kinase intended target family, where the subfamily is receptor tyrosine kinase. […]

Assay [5] has as its target human Ephrin type-B Receptor 2 (EphB2), EPHB2 (gene 2048) (UniProt P29323). Nature of the assay: NVS_ENZ_hEphB2: NovaScreen (NVS) Enzymatic Assay for human Ephrin type-B Receptor 2 (EphB2) (AID 2283156). Put shortly:
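Recombinant kinase with fluorescent substrate, product separated by electrophoretic mobility shift, read 1 h after dosing. Duplicate 25 uM screen, then singleton concentration-response to 50 uM max; loss of signal versus DMSO.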

Records with an inconclusive call do not appear. Active and inactive are the calls of the source. The calls were made as follows: active = hit-call score of the fitted dose curve at least 0.9, where 1 is the maximum; inconclusive = response in the unintended direction; inactive = score below 0.9.

The term AC50 denotes the concentration at which the activity in the assay is half-maximal.

human Ephrin type-A Receptor 2 (EphA2), EPHA2 (gene 1969), sequence (P29317 whole entry, looked up): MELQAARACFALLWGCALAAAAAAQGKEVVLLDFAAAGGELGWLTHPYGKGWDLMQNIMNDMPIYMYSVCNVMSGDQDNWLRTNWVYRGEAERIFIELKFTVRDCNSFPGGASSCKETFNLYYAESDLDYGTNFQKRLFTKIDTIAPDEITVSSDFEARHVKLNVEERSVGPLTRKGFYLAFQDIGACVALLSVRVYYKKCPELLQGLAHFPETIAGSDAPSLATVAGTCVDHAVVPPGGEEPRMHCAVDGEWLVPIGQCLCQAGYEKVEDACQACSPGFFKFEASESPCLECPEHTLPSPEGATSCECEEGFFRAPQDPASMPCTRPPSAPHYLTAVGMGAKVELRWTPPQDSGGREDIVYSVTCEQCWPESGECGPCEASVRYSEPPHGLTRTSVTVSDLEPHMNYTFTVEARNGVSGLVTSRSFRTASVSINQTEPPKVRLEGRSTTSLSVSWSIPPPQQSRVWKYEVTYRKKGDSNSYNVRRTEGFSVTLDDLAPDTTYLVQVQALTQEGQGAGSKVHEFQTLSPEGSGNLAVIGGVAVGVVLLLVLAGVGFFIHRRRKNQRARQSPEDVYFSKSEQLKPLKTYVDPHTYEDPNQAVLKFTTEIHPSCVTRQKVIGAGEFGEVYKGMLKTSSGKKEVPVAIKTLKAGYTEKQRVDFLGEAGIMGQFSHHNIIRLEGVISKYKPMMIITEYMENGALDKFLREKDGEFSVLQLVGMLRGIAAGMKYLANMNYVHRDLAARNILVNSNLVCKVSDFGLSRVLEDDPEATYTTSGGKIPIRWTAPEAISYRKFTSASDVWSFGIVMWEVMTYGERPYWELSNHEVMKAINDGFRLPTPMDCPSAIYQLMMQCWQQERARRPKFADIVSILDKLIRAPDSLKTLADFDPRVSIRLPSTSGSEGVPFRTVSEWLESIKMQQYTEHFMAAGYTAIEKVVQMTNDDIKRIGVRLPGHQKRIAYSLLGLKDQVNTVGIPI
human Ephrin type-B Receptor 2 (EphB2), EPHB2 (gene 2048), sequence (P29323 whole entry, looked up): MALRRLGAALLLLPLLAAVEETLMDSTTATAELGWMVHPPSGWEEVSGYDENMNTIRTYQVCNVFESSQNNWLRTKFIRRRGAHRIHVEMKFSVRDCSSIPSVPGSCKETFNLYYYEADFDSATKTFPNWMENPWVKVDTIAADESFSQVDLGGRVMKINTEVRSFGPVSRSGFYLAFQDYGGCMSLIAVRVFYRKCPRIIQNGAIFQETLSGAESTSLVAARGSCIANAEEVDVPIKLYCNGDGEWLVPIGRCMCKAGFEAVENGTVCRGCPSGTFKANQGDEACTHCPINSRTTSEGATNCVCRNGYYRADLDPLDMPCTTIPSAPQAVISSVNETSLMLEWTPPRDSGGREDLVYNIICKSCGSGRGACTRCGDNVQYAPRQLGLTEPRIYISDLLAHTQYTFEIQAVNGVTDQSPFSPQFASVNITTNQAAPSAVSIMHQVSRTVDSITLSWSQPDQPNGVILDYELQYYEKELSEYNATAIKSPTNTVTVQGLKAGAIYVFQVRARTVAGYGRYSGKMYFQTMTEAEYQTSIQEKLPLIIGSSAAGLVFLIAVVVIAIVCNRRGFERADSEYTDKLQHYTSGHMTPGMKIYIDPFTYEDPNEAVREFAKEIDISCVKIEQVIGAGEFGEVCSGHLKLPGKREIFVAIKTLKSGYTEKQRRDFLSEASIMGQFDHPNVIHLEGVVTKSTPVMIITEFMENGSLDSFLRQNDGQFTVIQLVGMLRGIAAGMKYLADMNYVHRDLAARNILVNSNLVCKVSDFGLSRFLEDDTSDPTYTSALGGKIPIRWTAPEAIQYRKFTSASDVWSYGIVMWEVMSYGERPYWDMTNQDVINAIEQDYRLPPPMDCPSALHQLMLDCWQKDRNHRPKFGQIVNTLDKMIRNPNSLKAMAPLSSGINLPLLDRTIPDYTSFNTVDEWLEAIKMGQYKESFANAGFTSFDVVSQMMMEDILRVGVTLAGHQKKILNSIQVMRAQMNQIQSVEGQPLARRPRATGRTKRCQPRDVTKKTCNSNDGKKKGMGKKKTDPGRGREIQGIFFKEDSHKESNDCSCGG
human Casein Kinase 1-delta (CK1D), CSNK1D (gene 1453), sequence (P48730 whole entry, looked up): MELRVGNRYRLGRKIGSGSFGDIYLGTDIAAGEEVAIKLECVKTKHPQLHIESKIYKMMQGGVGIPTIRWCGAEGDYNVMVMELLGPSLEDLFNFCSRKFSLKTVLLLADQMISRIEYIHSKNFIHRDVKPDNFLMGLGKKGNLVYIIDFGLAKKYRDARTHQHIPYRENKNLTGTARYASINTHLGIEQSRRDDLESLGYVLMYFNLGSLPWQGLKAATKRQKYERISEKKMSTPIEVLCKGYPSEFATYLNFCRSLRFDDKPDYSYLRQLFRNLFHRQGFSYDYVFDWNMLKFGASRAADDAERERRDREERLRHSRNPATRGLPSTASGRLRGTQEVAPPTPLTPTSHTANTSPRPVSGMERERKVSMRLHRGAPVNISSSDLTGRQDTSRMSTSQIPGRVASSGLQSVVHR
human Colony Stimulating Factor 1 Receptor (CSF1R), CSF1R (gene 1436), sequence (P07333 whole entry, looked up): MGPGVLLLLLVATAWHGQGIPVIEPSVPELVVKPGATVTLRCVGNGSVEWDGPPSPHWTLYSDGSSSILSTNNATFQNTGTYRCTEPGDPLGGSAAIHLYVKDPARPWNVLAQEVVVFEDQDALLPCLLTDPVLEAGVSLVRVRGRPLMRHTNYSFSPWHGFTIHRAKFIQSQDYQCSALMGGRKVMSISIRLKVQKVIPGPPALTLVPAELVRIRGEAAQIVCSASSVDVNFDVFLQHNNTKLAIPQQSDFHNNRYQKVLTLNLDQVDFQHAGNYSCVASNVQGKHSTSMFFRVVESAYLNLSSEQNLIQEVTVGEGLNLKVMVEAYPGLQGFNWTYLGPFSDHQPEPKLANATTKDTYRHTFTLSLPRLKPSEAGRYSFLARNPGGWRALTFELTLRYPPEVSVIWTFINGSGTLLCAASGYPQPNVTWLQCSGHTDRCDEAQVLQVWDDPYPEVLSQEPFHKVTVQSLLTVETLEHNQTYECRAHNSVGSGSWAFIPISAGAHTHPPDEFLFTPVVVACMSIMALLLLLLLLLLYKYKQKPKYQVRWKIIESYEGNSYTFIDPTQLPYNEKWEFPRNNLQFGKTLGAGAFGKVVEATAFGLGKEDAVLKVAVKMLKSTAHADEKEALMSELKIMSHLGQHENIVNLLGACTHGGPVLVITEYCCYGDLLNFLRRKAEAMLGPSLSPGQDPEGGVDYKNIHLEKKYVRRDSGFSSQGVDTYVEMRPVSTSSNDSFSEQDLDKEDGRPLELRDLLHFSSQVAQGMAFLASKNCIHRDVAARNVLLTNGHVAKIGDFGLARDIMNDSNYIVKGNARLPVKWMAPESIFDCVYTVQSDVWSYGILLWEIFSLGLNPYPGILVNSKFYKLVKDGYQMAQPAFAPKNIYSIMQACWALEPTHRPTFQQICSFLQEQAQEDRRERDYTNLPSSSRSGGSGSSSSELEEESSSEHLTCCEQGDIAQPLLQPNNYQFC
human Caspase 4 (CASP4), CASP4 (gene 837), sequence (P49662 whole entry, looked up): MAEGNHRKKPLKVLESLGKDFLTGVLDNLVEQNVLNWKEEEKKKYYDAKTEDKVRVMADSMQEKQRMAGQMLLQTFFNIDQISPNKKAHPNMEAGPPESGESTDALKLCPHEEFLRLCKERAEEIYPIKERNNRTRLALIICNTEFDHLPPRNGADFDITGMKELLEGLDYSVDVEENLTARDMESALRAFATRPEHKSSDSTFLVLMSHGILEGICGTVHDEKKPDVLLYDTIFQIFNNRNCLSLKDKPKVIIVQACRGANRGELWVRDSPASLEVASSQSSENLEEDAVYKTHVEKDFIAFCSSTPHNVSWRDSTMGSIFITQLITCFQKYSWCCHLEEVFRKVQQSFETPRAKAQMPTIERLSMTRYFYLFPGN

For `CCCCC(O)(Cn1cncn1)c1ccc(Cl)cc1Cl` (stereo unspecified), the AC50 in assay [1] is 9.08 µM (active). In the case of `CN/C(=N\[N+](=O)[O-])NCc1cnc(Cl)s1`, the outcome in assay [2] was inactive. Regarding `CCN(CC)C(=O)C(C)Oc1cccc2ccccc12` (stereo unspecified), the call in assay [3] was inactive.

In the case of `Clc1nc(Cl)nc(Nc2ccccc2Cl)n1`, in assay [4], the call was inactive. Still for that read-out and setting: under `CC(C)NC(=O)N1CC(=O)N(c2cc(Cl)cc(Cl)c2)C1=O` stands “inactive”.

For `COC(=O)N(C(=O)N1CO[C@@]2(C(=O)OC)Cc3cc(Cl)ccc3C2=N1)c1ccc(OC(F)(F)F)cc1`, the compound was classed as inactive in assay [5].

(Values after PubChem BioAssay (EPA / NIEHS).)
